Results reported in PubChem BioAssay AID651803 (National Center for Advancing Translational Sciences (NCATS), 2012).
Screen size: about 1,200 compounds; fewer than 10 were called active. Calls follow the shape of the dose curve; as a rule, active = well fitted curve in the direction sought with a large enough effect; inconclusive = small, poorly fitted or top-dose-only effect, or another doubt; inactive = no such curve, though single readings can be large or run the other way. The list is a sample of the results. Residues, ends and D or L forms follow the SMILES beside them.

target: Transcriptional regulator ERG (Homo sapiens) (UniProt P11308); assay: qHTS for Small Molecule Inhibitors of the ERG Ets/DNA interaction: TR assay against cherry picks; conditions: ERG Ets domain-DNA fluorescence polarization, Texas red probe; series mostly up to 154 µM; activity change, negative = inhibition: at the top concentration; also: % of control where 0% means no effect
Sequence (P11308 whole entry, looked up, the tested form may be a part): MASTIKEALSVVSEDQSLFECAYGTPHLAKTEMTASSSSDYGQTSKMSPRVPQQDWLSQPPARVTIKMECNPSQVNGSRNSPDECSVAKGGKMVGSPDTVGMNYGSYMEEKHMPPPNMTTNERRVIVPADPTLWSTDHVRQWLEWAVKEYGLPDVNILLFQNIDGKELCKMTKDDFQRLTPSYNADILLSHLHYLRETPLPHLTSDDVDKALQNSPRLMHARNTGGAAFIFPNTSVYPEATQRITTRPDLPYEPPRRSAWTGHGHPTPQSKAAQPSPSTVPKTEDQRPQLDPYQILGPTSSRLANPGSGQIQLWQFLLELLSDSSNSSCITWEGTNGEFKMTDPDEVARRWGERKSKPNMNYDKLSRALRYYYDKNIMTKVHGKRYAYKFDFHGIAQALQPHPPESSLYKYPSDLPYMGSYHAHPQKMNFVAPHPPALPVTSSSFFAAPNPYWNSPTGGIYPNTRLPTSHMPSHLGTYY
Excerpt: The Ets family of proteins is a family of ~30 conserved transcription factors defined by the presence of an ~85 amino acid domain referred to as the Ets domain, which mediates sequence-specific DNA binding to a core DNA element GGAA/T.The Ets family member ERG has been linked to several neoplasms. […] More extensive studies of the effects of over-expression of ERG in prostate cells have recently been carried out and have shown that over-expression of ERG results in increased invasion. […] We will carry out a high throughout screen to identify inhibitors of the interaction between ERG and DNA using a fluorescence polarization (FP) assay with a His-tagged ERG Ets domain and fluorescently-labeled DNA probes to develop small molecule inhibitors of this interaction as probes to test this hypothesis and lay the groundwork for the development of targeted therapies against ERG. This is the confirmation against the cherry picks in theprimary screening assay. NIH Molecular Libraries Probe Production Network [MLPCN] NIH Chemical Genomics Center [NCGC] Grant: NS066464 PI Name: John Bushweller, University of Virgina
1.5 ul of protein solution (1 uM ERG domain in 300mM KCl, 50mM Tris-HCl, 1mM EDTA, 1mM DTT, pH 7.5); 20 nl Control plate and compound library plate; 1.5 ul mixture of 5 nM Fluorescein-DNA and 100nM Texas-615-DNA solution in same buffer as above solution; measure fluorescence polarization sequentially for fluorescein (Excitation = 480 nm, Emission = 535s, 535p nm) and Texas red (Excitation = 555 nm, Emission = 632s, 632p nm).

Activity change, negative = inhibition, inactive:
Cc1ccccc1OCc1nnc(SCC(=O)Nc2ccc(N3CCOCC3)c(Cl)c2)n1C -15.8%
O=C(O)c1cc(O)c2c(c1)[C@H]([C@H]1c3cc(C(=O)O)cc(O)c3C(=O)c3c(O[C@@H]4O[C@H](CO)[C@@H](O)[C@H](O)[C@H]4O)cccc31)c1cccc(OC3O[C@H](CO)[C@@H](O)[C@H](O)[C@H]3O)c1C2=O (stereo partly drawn) -12.2%
COc1ccccc1CN(C)C(=O)C(NC(=O)Cc1cccc2ccccc12)C(C)C (stereo not drawn) -0.0885%
O=C(CN1C=NS(=O)(=O)c2ccccc21)Nc1ccc(Br)cc1 -7.5%
Cc1ccc(S(=O)(=O)NCC(=O)N(CC(=O)NCC2CCCO2)c2cccc(F)c2)cc1 (stereo not drawn) -5.86%
Clc1ccc(SCc2nc3ccccc3[nH]2)cc1 -2.08%
CCc1n[nH]c(=S)n1/N=C/c1ccc(N(C)c2ccccc2)cc1 1.89%
CNC(=O)c1cccc(-n2c(C)nc3cccnc32)c1C 13%
Cc1ccc(/C=C2\SC(N3CCCCC3)=NC2=O)cc1 -1.4%
CCc1cccc(NC(=O)C2CCCN(S(=O)(=O)c3ccc4[nH]c(=O)ccc4c3)C2)c1 (stereo not drawn) 0.67%
COc1ccc(-c2ccc(SCC(=O)NCc3ccc4c(c3)OCO4)nn2)cc1OC -14.9%
C=CCn1c(=O)[nH]c2cc(C(=O)N3CC=C(c4ccccc4)CC3)ccc2c1=O 0.0273%
COc1ccccc1CNC(=O)CCNC(=O)C1CCN(S(=O)(=O)c2ccccc2)CC1 -4.44%
Oc1ccc(Nc2ccc3ccccc3c2)cc1 -16%
Cc1ccc(OCC(=O)OCC(=O)c2ccccc2)cc1C 4.59%
CC(C)N1CCC(N2CCN(Cc3cccc4nonc34)CC2CCO)CC1 (stereo not drawn) 6.57%
O=C(O)CNC(=O)/C(=C\c1ccc2c(c1)OCO2)NC(=O)c1ccc(Br)cc1 3.73%
O=C(COc1coc(CN2CCCc3ccccc32)cc1=O)Nc1cccc([N+](=O)[O-])c1 2.41%
COc1cccc(CC2(CO)CCN(S(=O)(=O)N(C)C)CC2)c1 2.59%
CCOc1cc(C2c3c(oc4ccccc4c3=O)C(=O)N2Cc2ccc(OC)cc2)ccc1O (stereo not drawn) -8.68%
Cc1cccc(-c2oc3ccccc3c2-c2ccc3c(c2)OCO3)c1 2.05%
Cc1ncc([N+](=O)[O-])n1CC(=O)N/N=C/c1ccc(F)cc1 -3.78%
Cc1ccc(C(=O)Nc2ccc(C(=O)N/N=C/c3c[nH]c4ccccc34)cc2)cc1 -28.5%
Cc1ccc(/C=C2\Sc3ccccc3C2=O)s1 -2.68%
COc1ccc([C@@H](NC(=O)OC(C)(C)C)C(=O)OC(C)(C)C)cc1 -13.8%
O=c1ccc(-c2ccc(S(=O)(=O)Nc3cccc(Br)c3)o2)n[nH]1 2.8%
Nn1c(Cc2ccccc2)nc2sc3c(c2c1=O)CCC3 5.36%
CCCN(CCC)Cc1c(C(=O)N/N=C/c2cccs2)nnn1-c1nonc1N 1.84%
Cn1c(CNC(=O)CNC(=O)c2ccc(C(C)(C)C)cc2)cc(=O)n(C)c1=O -3.56%
C/C(=N\Nc1ccc(C#N)cc1[N+](=O)[O-])c1ccc(C)o1 0.206%
CC(=O)Nc1ccc(NC(=O)C(C)OC(=O)C2CCN(S(=O)(=O)c3ccc4c(c3)OCCO4)CC2)cc1 (stereo not drawn) 1.51%
CCS(=O)(=O)N1CCC(C(=O)OCC(=O)c2ccc(Br)cc2)CC1 8.14%
Cn1c(SCC(=O)N2CCN(C(=O)c3ccco3)CC2)nnc1-c1ccc(NS(C)(=O)=O)cc1 -9.66%
CCOC(=O)N1CCC(NC(=O)Cc2ccccc2)CC1 1.65%
CC(=O)NC(Cc1ccccc1)C(=O)NC(Cc1ccccc1)C(=O)O (stereo not drawn) (Ac-Phe-Phe-OH; configuration not given here) 8.39%
COc1ccccc1C(=O)Nn1c(-c2cccs2)nc2ccccc2c1=O 2.95%
Cc1c(OC(C(=O)O)c2ccccc2)ccc2c(-c3ccccc3)cc(=O)oc12 (stereo not drawn) 3.4%
COc1cc(C(=O)Cc2nc3ccccc3n2C)cc(OC)c1OC -6.52%
CC(=O)Nc1ccc(NC(=O)Nc2ccc(C)cc2C)cc1 1.3%
CCOc1ccc(N/C(SCc2cccc([N+](=O)[O-])c2)=C(/C#N)C(N)=O)cc1 -6.84%
CC(C)(C)SC(=O)CC1NS(=O)(=O)OC2CCCCC12 (stereo not drawn) 1.13%
Cc1cccn2c(=O)cc(COc3ccc(NC(=O)C(C)C)cc3)nc12 -1.94%
CCc1nnc2c(N3CCN(c4cccc(C(F)(F)F)c4)CC3)nc3ccccc3n12 -11.3%
COC(=O)c1ccc2c(=O)n(CCN3CCOCC3)c(SCC(=O)Nc3ccc(OC)cc3OC)nc2c1 7.16%
COc1ccc(S(=O)(=O)N2CCc3ccccc32)cc1C(=O)N(CC(C)C)C1CCS(=O)(=O)C1 (stereo not drawn) 0.304%
FC(F)(F)COc1cc(-c2nnc(SCc3ccccc3)n2Cc2ccco2)cc(OCC(F)(F)F)n1 -11.3%
N/C(=N\c1nc2ccccc2o1)NC(=O)c1cccc(Br)c1 1.54%
Cc1ccccc1OCC(=O)Nc1ccc2[nH]ncc2c1 -5.59%
CCN1CCN(CCCN(Cc2cccs2)C(=S)Nc2ccccc2C)CC1 -20.8%
Nc1ccc2nc3c(=O)n(CCc4ccccc4)c(=O)[nH]c3nc2c1 38.9%
CCOC(=O)C1=C(C)N(C[C@@H]2CC[C@@H](Cc3ccc(-c4ccccc4)cc3)O2)C(=O)NC1c1ccc([N+](=O)[O-])cc1 (stereo partly drawn) 0.997%
COc1cc(/C=C/C(=O)OCC(=O)NC(=O)NC2CCCCC2C)ccc1OC(F)F (stereo not drawn) 1.76%
O=S(=O)(NCCC1=CCCCC1)c1ccc(OC(F)(F)F)cc1 -22.2%
CCN1C(=O)CSc2ccc(C(=O)NC3CCCCC3)cc21 1.14%
COc1ccc(C2(C(=O)Nc3ccc(OC)cc3OC)CCCC2)cc1 -3.52%
CC1COc2ccccc2N1S(=O)(=O)c1ccc(Cl)cc1 (stereo not drawn) 6.25%
CCOC(=O)C1CCN(C(=O)c2cccc(S(=O)(=O)N3CCCc4ccccc43)c2)CC1 -15.3%
O=C(Nc1cc2c(cc1Cl)-c1ccc([N+](=O)[O-])cc1C2=NO)C(F)(F)F -27.9%
CC(C)C(C(=O)O)N1CCS(=O)(=O)CC1 (stereo not drawn) 4.35%
CCN(CC)c1ccc2cc(-c3nc(-c4cc(OC)c(OC)c(OC)c4)no3)c(=O)oc2c1 9.56%
CCOC(=O)c1ccc(NC(=O)c2cn(-c3ccccc3)nc2-c2ccc(OC)c(OC)c2)cc1 -9.46%
CC(OC(=O)C1CCN(S(=O)(=O)c2ccccc2C(F)(F)F)CC1)C(=O)N(C)Cc1ccccc1 (stereo not drawn) 1.27%
CCOc1ccc(NC(=O)Cc2c(C(=O)O)n(C)c3ccccc23)cc1 5.3%
CN(CC(=O)NC(=O)NC1CCCCC1)CC(=O)Nc1ccc(Cl)cc1 1.09%
NC(=O)Nc1ccc(C(=O)OCC(=O)NC2CCCc3ccccc32)cc1 (stereo not drawn) -13.4%
Cc1ccccc1S(=O)(=O)N(CC(O)CN1C(=O)NC(C)(C)C1=O)c1ccccc1 (stereo not drawn) -2.88%
Cn1cc2c(=O)n(/N=C/c3ccccc3)cnc2n1 4.94%
O=C(O)CN1C(=O)C(=O)N(Cc2ccc(C(F)(F)F)cc2)C1=O -3.42%
Cn1cccc1C(=O)OCC(=O)Nc1ccc2[nH]c(=O)[nH]c2c1 -18.6%
CCC(C)NCCOc1ccc(C)cc1[N+](=O)[O-] (stereo not drawn) 11.8%
CC(C)n1c(SCc2ccccc2F)nc2c1c(=O)n(C)c(=O)n2C -13.1%
CCc1ccc2c(c1)c(=O)c(C(=O)c1ccc(C)cc1)cn2CC(=O)Nc1ccccc1C 2.71%
COc1ccc(C(=O)N2CCc3ccc(NC(=O)c4ccccn4)cc3C2)cc1F -0.766%
CCN(CC(=O)Nc1ccc(N2CCOCC2)cc1)CC(=O)NC(C)(C)C -0.837%
Cc1ccc(C)c(N(CC(=O)NCc2ccco2)C(=O)CNS(=O)(=O)c2ccc(F)cc2)c1 2.79%
O=C(OCC(=O)N1CCN(c2ccccc2)CC1)c1cccc([N+](=O)[O-])c1 -8.8%
O=C(Nc1ccc(NS(=O)(=O)c2ccc([N+](=O)[O-])cc2)cc1)c1ccco1 6.22%
Oc1ccccc1CN1CCCC(N2CCN(c3cccc(C(F)(F)F)c3)CC2)C1 (stereo not drawn) -0.432%
O=C(NNC(=O)c1sccc1-n1cccc1)Nc1ccccc1 11.1%
CCOC(=O)c1c(NC(=O)C(C)Sc2cn(CCNC(=O)c3ccc(OC)c(OC)c3)c3ccccc23)sc2c1CCC2 (stereo not drawn) -9.91%
CC(=O)NCc1ccc(S(=O)(=O)N2CCN(c3ccccn3)CC2)cc1 2.4%
CN(C(=O)COC(=O)c1cc(S(=O)(=O)N2CCOCC2)ccc1F)C1CCS(=O)(=O)C1 (stereo not drawn) 1.52%
Cn1c(SCc2nnc(-c3ccccc3)o2)nc2ccccc21 2.98%
COc1cccc(OC)c1C(=O)Nn1c(-c2cccs2)nc2ccccc2c1=O 1.79%
Cc1cc(C)c2nc(NC(=O)[C@@H](NC(=O)c3cccc(S(=O)(=O)N4CCOCC4)c3)C(C)C)sc2c1 -9.98%
S=C(NCCc1ccccc1)Nc1ccc(Cl)cc1Cl 0.951%
CN(C)Cc1cc2ccccc2c2c1COC2 -13.2%
O=C(NCC1CCN(S(=O)(=O)c2ccccc2)CC1)Nc1ccc(F)cc1 1.59%
O=C1/C(=C/c2cccs2)Sc2ccccc21 14.3%
Cc1ccc(N(CC(=O)NC2CCCC2)C(=O)CNC(=O)c2cccs2)c(C)c1 -7.05%
COc1ccc(N(C(=O)c2snc(C(N)=O)c2N)C(C(=O)NCC2CCCO2)c2ccc3ncccc3c2)cc1OC (stereo not drawn) -0.522%
Cc1ccc(-c2[nH]c(-c3ccc(C(=O)O)cc3)nc2-c2ccccc2)cc1 -7.62%
Cc1ccccc1OCc1nc(-c2ccc(NC(=O)c3ccc4c(c3)OCO4)cc2)no1 10.3%
CCOCCCNCC(=O)Nc1ccc(S(=O)(=O)NC(C)CC)cc1 (stereo not drawn) -4.09%
CC1CCN(C(=O)COC(=O)c2ccc(=O)n(Cc3ccccc3)n2)CC1 8.59%
C=CCN1C(=O)c2ccc(C(=O)Nc3ccccn3)cc2C1=O -1.88%
Cc1cccc(NC(=O)c2cc3ccccc3nc2C)c1 -2.6%
CC(=O)Nc1ccc(S(=O)(=O)N[C@@H](C)C(=O)N2CCN(C/C=C/c3ccccc3)CC2)cc1 -0.505%
